Inconclusive results are not listed. Active and inactive are the calls of the source. Calls come from the whole dose curve; as a rule, active = well fitted inhibition curve with a large enough effect; inconclusive = small, poorly fitted or top-dose-only effect; inactive = flat fitted curve, though single readings scatter.
Legend:
Assay in all cases: qHTS profiling for inhibitors of Plasmodium falciparum proliferation (AID 504749); note: nearly all actives have a fitted effect of over 60% in size
Conditions in all cases: P. falciparum in erythrocytes, SYBR Green DNA, 72 h; series mostly up to 28.7 µM
AA1029 = tested on: AA1029
In short: (§1)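 SYBR Green fluorescence of parasite DNA, read after lysis and overnight dark incubation, measured growth over 72 h in erythrocyte culture at 0.3% parasitemia and 2.5% hematocrit. Data normalised to DMSO and 0.29 uM artemisinin, with plate-drift correction.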

AS120 = tested on: AS120
In short: as §1

ATS189 = tested on: ATS189
In short: as §1

ATS95 = tested on: ATS95
In short: as §1

C2A = tested on: C2A
In short: as §1

CP185 = tested on: CP185
In short: as §1

CP191 = tested on: CP191
In short: as §1

CP192 = tested on: CP192
In short: as §1

CP194 = tested on: CP194
In short: as §1

CP201 = tested on: CP201
In short: as §1

CP211 = tested on: CP211
In short: as §1

CP215 = tested on: CP215
In short: as §1

CP217 = tested on: CP217
In short: as §1

CP237 = tested on: CP237
In short: as §1

CP238 = tested on: CP238
In short: as §1

CP247 = tested on: CP247
In short: as §1

CP250 = tested on: CP250
In short: as §1

CP252 = tested on: CP252
In short: as §1

CP256 = tested on: CP256
In short: as §1

CP260 = tested on: CP260
In short: as §1

Measured: Potency

CCN1CCC[C@H]1CNC(=O)c1cc(S(N)(=O)=O)ccc1OC
inactive: all assays above

CC(=O)c1ccc(S(=O)(=O)NC(=O)NC2CCCCC2)cc1
inactive: all assays above

O=C(NCCN1CCOCC1)c1ccc(Cl)cc1
inactive: all assays above

CCN(CC)C(=O)c1ccc(O)c(OC)c1
inactive: all assays above

CC(=O)CCCCn1c(=O)c2c(ncn2C)n(C)c1=O
inactive: all assays above

COCCCCC(=NOCCN)c1ccc(C(F)(F)F)cc1
inactive: CP192

O=C1NCC2(CCN(CCc3ccccc3)CC2)O1
not listed: CP260
inactive: all other assays above

CC(=O)N[C@@H](CS)C(=O)O
inactive: all assays above

O=c1[nH]cnc2c1ncn2[C@H]1CC[C@@H](CO)O1
not listed: CP191 | CP260
inactive: all other assays above

CC1(C)O[C@H]2C[C@@H]3[C@H]4CCC5=CC(=O)C=C[C@]5(C)[C@@]4(F)[C@@H](O)C[C@]3(C)[C@]2(C(=O)CO)O1
not listed: AS120
inactive: all other assays above

CCCNC(=O)NS(=O)(=O)c1ccc(Cl)cc1
inactive: all assays above

O=C(O)Cc1cccc2ccccc12
inactive: all assays above

O=C1Nc2ccc(Cl)cc2C(C#CC2CC2)(C(F)(F)F)O1 (stereo not drawn)
not listed: AS120 | CP194 | CP215
inactive: all other assays above

CCN(CC)CCOC(=O)c1ccc(N)cc1
inactive: all assays above

C[C@@H](O)[C@H]1C(=O)N2C(C(=O)O)=C(S[C@@H]3CN[C@H](C(=O)N(C)C)C3)[C@H](C)[C@H]12
inactive: all assays above

CN(C)CCC(c1ccccc1)c1ccccn1 (stereo not drawn)
not listed: AA1029 | ATS95 | CP185 | CP192 | CP194 | CP215
inactive: all other assays above

Reference: PubChem BioAssay (NCATS)
